Experiment [1] is described as follows: Cell Viability - LYMP2-001 (AID 921). Note: nearly all actives have a fitted effect of over 70% in size. Note: potency is the fitted concentration of half-maximal effect. The procedure, abridged: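 Human lymphoblastoid cells (Coriell), 2500 per well, were preincubated 5 hr at 37 C, then exposed to compounds in complete medium for 24 hr at 37 C. Cellular ATP was read by CellTiter-Glo luminescence; AC50 from Hill fits of concentration-response data.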
The nature of experiment [2]: MultiTox-Fluor Cytotoxicity Assay - LYMP1-001 - Dead Cells (AID 946). Note: potency is the fitted concentration of half-maximal effect. The procedure, abridged:
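AC50 from Hill fit of concentration-response; data normalized to DMSO (basal) and 15 uM tetraoctylammonium bromide (100%). LYMP1-001 lymphoblastoid cells, 2500/well, 16 hr compound at 37 C; dead-cell protease fluorescence, Ex/Em 485/520.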

Experiment [3] can be described thus: Cell Viability - LYMP1-002 - Assay at 16 hr (AID 948). The procedure, abridged: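 Human lymphoblastoid cells (LYMP1-002), 2500/well, were preincubated 5 hr at 37 C, then exposed to compounds for 16 hr at 37 C in complete medium. Cellular ATP was read by CellTiter-Glo luminescence after 30 min at room temperature; AC50 from Hill fits.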
A short description of experiment [4]: MultiTox-Fluor Cytotoxicity Assay - LYMP1-001 - Live Cells (AID 947).
The nature of experiment [5]: Confirmation and Secondary Assay for Modulators of Hemoglobin Beta Chain Splicing at IVS2 705 locus (AID 930).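 Note: HeLa cells stably expressing the EGFP-705 splicing reporter; series mostly up to about 46 µM.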 The procedure, abridged: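 Restored EGFP fluorescence after 2-day compound exposure reports splicing correction in IVS2-705 EGFP reporter HeLa cells; positive control was 500 nM splice-blocking PNA oligo. Signal measured as well total peak GFP intensity (488 nm excitation).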

The nature of experiment [6]: qHTS Assay for Identification of Small Molecule Agonists for Hypoxia Response Element Signaling Pathway (AID 914; active = well fitted activation curve with a large enough effect in the signal ratio, with a control signal flat, not every such curve was filed as active; the % refers to the signal ratio). The settings on record: ME-180 (cervical carcinoma) HRE-bla reporter, beta-lactamase ratio, CoCl2, 17 h; active compounds read high. The procedure, abridged:
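AC50 values come from titration-series %Activity, taken as the 460/530nm ratio of CCF4 fluorescence (excitation 405nm). CellSensor HRE-bla ME-180 cells were treated 17 hours at 37 C with compound plus an EC50 level of CoCl2.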
A general note: In qHTS, concentration-response curves come from the screen itself.

Experiment [7] can be described thus: qHTS Assay for Identification of Small Molecule Agonists for Thrombopoietin (TPO) Signaling Pathway (AID 917). The procedure, abridged:
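First, Ba/F3 cells with human TPO receptor were held overnight without IL-3. Next, compounds and TPO (26 pM final) were added. After 24 hrs at 37 C, luciferase detection reagent was added and luminescence measured following 10 min at room temperature.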

For experiment [8], the target named is Muscarinic acetylcholine receptor M1 (Rattus norvegicus) (UniProt P08482). Briefly: qHTS Assay for Antagonists of Acetylcholine Muscarinic M1 Receptor: Kinetic Measurement of Intracellular Calcium Response (AID 943). Note: series mostly up to about 35 µM; nearly all actives have a fitted effect of over 75% in size. The procedure, abridged: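 Read-out: peak over basal Fluo-4 fluorescence, kinetic at 1 Hz for 4 min after EC80 carbachol (100 nM final). Rat M1-CHO cells, dye loaded 1 h at 37C, compound added 10 min before agonist.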
Chain of Muscarinic acetylcholine receptor M1 (Rattus norvegicus) (P08482 whole entry, looked up): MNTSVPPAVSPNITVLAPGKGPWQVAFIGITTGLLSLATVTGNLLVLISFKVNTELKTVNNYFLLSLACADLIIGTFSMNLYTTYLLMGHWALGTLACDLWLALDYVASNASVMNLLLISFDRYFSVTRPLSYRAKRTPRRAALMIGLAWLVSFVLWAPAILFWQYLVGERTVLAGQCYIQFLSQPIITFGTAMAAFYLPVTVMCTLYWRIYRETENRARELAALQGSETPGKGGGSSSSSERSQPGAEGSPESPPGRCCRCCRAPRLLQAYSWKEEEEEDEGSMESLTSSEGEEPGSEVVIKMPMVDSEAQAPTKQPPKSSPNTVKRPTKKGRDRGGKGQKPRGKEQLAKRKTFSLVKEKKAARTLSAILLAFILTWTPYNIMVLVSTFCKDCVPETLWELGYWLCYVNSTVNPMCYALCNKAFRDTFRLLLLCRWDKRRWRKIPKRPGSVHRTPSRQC

The target is the same in experiment [9]. The experiment in a line: qHTS Assay for Antagonists of Acetylcholine Muscarinic M1 Receptor: Measurement of IP-One Response (AID 944). Note: nearly all actives have a fitted effect of over 75% in size. The procedure, abridged: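 Read-out: HTRF competition between d2-IP1 and Eu-cryptate anti-IP1 antibody, emission 620 and 665 nm. Stimulus was carbachol, EC80 (200 nM), for 30 min in M1-CHO cells (rat receptor), after 10 min compound pre-treatment.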

For experiment [10], the target named is Pyruvate kinase (Leishmania mexicana) (UniProt Q27686). The experiment in a line: qHTS Validation Assay for Inhibitors of Leishmania Mexicana Pyruvate Kinase (AID 945). A digest of the protocol: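 Purified LmPYK (E451W mutant, 0.2 nM) was incubated 1 h at room temperature with 0.5 mM PEP and 0.1 mM ADP in 50 mM imidazole pH 7.2, 50 mM KCl, 7 mM MgCl2; ATP formed was read by PKLight luminescence, normalized to DMSO wells.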
Chain of Pyruvate kinase (Leishmania mexicana) (Q27686 2-499 E452W): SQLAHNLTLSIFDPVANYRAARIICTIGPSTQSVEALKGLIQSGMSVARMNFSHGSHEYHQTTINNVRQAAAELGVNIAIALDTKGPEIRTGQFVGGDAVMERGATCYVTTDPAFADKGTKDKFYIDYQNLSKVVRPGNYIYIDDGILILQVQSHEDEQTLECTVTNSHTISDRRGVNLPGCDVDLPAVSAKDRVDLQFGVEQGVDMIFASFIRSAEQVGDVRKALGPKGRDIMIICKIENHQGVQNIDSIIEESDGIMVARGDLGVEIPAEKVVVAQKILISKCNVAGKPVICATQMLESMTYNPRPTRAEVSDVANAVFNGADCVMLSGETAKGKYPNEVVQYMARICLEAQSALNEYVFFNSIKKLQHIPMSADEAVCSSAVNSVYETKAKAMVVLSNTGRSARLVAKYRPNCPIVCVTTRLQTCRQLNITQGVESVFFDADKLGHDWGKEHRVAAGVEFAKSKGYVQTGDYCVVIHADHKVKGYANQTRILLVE

The structures appear in SMILES notation. Values without a mark were called inactive. Records with an inconclusive call do not appear. Where a call stands in place of a potency, no number is given. The source made the active and inactive calls. Unless noted, calls come from the whole dose curve; as a rule, active = well fitted curve in the direction sought with a large enough effect; inconclusive = small, poorly fitted or top-dose-only effect, or another doubt; inactive = no such curve, though single readings can be large; an effect the other way counts as inactive or inconclusive.

In the case of `O=CCCCC=O`, in experiment [1], the Potency is 15.8 µM (active). In [2], the Potency entry is “inactive”. Also, the call in experiment [3] was inactive.

Regarding `CC1=C2[C@@H]([C@H](C)CC[C@H]2/C=C(\C)C(=O)O)[C@H](O)C1`, the Potency entry in experiment [1] and in experiment [2] was “inactive” in each case. The outcome in experiment [4] and in experiment [3] was inactive.

For the molecule `CC(C(=O)O)c1ccc(N2Cc3ccccc3C2=O)cc1` (stereo not drawn), the outcome in experiment [5] was inactive.

On to `CCCCCCCC/C=C\CCCCCCCC(=O)O`, for which the Potency result in [1] and in experiment [2] was “inactive” throughout. For the same molecule, in [3], the result was inactive.

Turning to `C[C@@H]1CCC2[C@@H](C)[C@@H](O)O[C@@H]3O[C@@]4(C)CC[C@@H]1[C@@]23OO4` (stereo partly drawn), in experiment [5], the molecule was called inactive.

On to `Oc1cc(O)c2c(c1)OC(c1ccc(O)c(O)c1)C(O)C2` (stereo not drawn), for which the molecule was classed as inactive in [5].

For the molecule `CCOC(C)=O`, the Potency entry in [1] and in experiment [2] was “inactive” throughout. Also, the molecule was called inactive in experiment [4] and in [3].

Consider `Cc1onc(-c2ccccc2)c1C(=O)N[C@@H]1C(=O)N2[C@@H]1SC(C)(C)[C@@H]2C(=O)O`, for which the activation in experiment [6] was -2.15%.

Consider `CC1=C(/C=C/C(C)=C/C=C/C(C)=C/C=C/C=C(C)/C=C/C=C(C)/C=C/C2=C(C)CCCC2(C)C)C(C)(C)CCC1`, for which the call in [5] was inactive.

For `CCC(=O)NCCC1CCc2ccc3c(c21)CCO3` (stereo not drawn), in experiment [5], the outcome was inactive.

For the molecule `CN=C(NC#N)Nc1ccc(C2=NNC(=O)C[C@@H]2C)cc1`, the activation in experiment [6] is 1.72%. Further, the molecule was classed as inactive in experiment [7], in [8], in [9] and in experiment [10].

Regarding `O=C(O)CCC(=O)C(=O)O`, the Potency entry in experiment [1] and in experiment [2] was “inactive” each time. Moreover, the molecule was called inactive in experiment [4] and in experiment [3].

`CC(O)CO` (stereo not drawn): the Potency result in experiment [1] and in experiment [2] was “inactive” throughout. The result in experiment [4] and in experiment [3] was inactive.

Take `NC(=O)c1ncn(C2OC(CO)C(O)C2O)n1` (stereo not drawn): the result in [5] was inactive.

As for `CN1Cc2c(N)cccc2C(c2ccccc2)C1` (stereo not drawn), the outcome in [5] was inactive.

As for `Nc1ccn([C@H]2CS[C@@H](CO)O2)c(=O)n1`, the Potency entry in experiment [1] and in experiment [2] was “inactive” each time. The result in experiment [4] and in experiment [3] was inactive.

As for `CCCCCCCC(=O)O`, the Potency result in [1] and in experiment [2] was “inactive” each time. For the same molecule, the molecule was called inactive in [4] and in [3].

As for `C=CCSSSCC=C`, in [5], the molecule was classed as inactive.

As for `CCCC(=O)Nc1ncnc2c1ncn2C1OC2COP(=O)(O)OC2C1OC(=O)CCC` (stereo not drawn), the call in experiment [5] was inactive.

Consider `CCOc1ccc2c(c1)C(C)=CC(C)(C)N2`, for which the Potency result in [1] and in experiment [2] was “inactive” each time. For the same molecule, the result in [5], in [4] and in [3] was inactive.

As for `IC(I)I`, the Potency result in [1] and in [2] was “inactive” throughout. The outcome in experiment [4] and in experiment [3] was inactive.

Regarding `Nc1c(Br)cc(Br)cc1CNC1CCC(O)CC1` (stereo not drawn), the molecule was classed as inactive in experiment [5].

Consider `CCCCC/C=C\C/C=C\CCCCCCCC(=O)O`, for which the Potency entry in experiment [1] and in [2] was “inactive” each time. Besides, in experiment [3], the call was inactive.

As for `COc1ccc(CCNC[C@H](O)c2ccc(O)cc2)cc1OC`, the molecule was called inactive in [7] and in experiment [10].

Regarding `O=S(=O)(O)O`, the Potency result in experiment [1] and in [2] was “inactive” throughout. Moreover, the result in experiment [4] and in experiment [3] was inactive.

As for `O=C(O)CN(CCN(CC(=O)O)CC(=O)O)CC(=O)O`, in [5], the molecule was classed as inactive.

On to `CC[N+](C)(C)Cc1ccccc1Br`, for which the molecule was called inactive in experiment [10].

Regarding `Cc1ccccc1`, the Potency entry in experiment [1] and in [2] was “inactive” throughout. Moreover, the call in experiment [4] and in experiment [3] was inactive.

Turning to `CC(C)(C)NC(=O)[C@@H]1C[C@@H]2CCCC[C@@H]2CN1C[C@@H](O)[C@H](Cc1ccccc1)NC(=O)[C@H](CC(N)=O)NC(=O)c1ccc2ccccc2n1`, the Potency in experiment [2] was 50.1 µM (active).

For the molecule `CC(C)=O`, the Potency entry in [1] and in experiment [2] was “inactive” in each case. For the same molecule, the outcome in [4] and in [3] was inactive.

`CC1=C(/C=C/C(C)=C/C=C/C(C)=C/C=C/C=C(C)/C=C/C=C(C)/C=C/C2=C(C)C(=O)CCC2(C)C)C(C)(C)CCC1=O`: the molecule was called inactive in [5].

In the case of `CC1=C(/C=C/C(C)=C/C=C/C(C)=C/CO)C(C)(C)CCC1`, the molecule was called inactive in experiment [5] and in [3].

These data come from PubChem BioAssay (NCATS).
